rTrxR1 inhibitor: inhibitors of rat thioredoxin reductase 1; recombinant rTrxR1, NADPH fluorescence consumption, selenite substrate; O89049; Potency, µM (titrated, usually from 114 µM), for inactives: at the top dose activity change, negative = inhibition, usual class: inhibitors; 390,000 tested, 1% active; further: potency means the concentration at half of the fitted maximal effect; on the % scale 0 is the no-effect control and ±100 the full control effect; nearly all actives have a fitted effect of over 65% in size
Target sequence (O89049 whole entry, looked up): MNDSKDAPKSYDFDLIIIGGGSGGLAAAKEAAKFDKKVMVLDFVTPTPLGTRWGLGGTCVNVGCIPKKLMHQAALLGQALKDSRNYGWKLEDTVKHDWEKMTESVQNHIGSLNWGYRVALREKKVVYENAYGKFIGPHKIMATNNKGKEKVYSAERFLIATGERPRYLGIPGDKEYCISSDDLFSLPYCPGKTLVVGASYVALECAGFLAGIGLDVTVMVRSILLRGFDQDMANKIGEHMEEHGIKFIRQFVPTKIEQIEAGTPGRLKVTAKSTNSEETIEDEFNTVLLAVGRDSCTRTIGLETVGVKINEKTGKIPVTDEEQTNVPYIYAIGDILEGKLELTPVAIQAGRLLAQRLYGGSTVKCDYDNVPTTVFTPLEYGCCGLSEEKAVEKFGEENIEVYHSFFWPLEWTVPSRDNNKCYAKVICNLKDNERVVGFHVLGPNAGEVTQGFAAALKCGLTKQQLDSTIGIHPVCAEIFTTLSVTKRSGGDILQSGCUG
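Rat TrxR1 (90 nM in the dispensed reagent) was pre-reduced with 400 uM NADPH for 5 min at room temperature, then incubated with compound for 15 min. After 400 uM selenite was added, NADPH fluorescence (Ex 340/Em 450 nm) was followed for 8 min.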
IDH1 R132H inh: blocks human mutant IDH1 R132H enzyme | O75874 | IDH1-R132H enzyme, NADPH consumption, diaphorase/resazurin fluorescence | Potency, µM (series often up to 76.6 µM), without a hit: at the top dose activity change, negative = inhibition, most hits filed as inhibitors | 390,000 tested, 0.093% active; further: potency means the concentration at half of the fitted maximal effect; on the % scale 0 is the no-effect control and ±100 the full control effect; nearly all actives have a fitted effect of over 65% in size
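IDH1-R132H (0.5 ug/mL) preincubated 30 min with compound, then NADPH (0.016 mM) and alpha-KG (2 mM) added; 80 min at RT, pH 7.5. Remaining NADPH coupled via diaphorase/resazurin to fluorescence (540/590 nm); concentration-response curves normalized to no-enzyme control.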
TrxR1 substrate: is turned over as a substrate by rat TrxR1 | 390,000 tested, 0.01% active | purified TrxR1 substrate turnover, NADPH consumption readout | O89049 | Potency, µM (highest dose often 114 µM), without a hit: at the highest dose activity change, negative = substrate turnover; further: potency means the concentration at half of the fitted maximal effect; on the % scale 0 is the no-effect control and ±100 the full control effect; nearly all actives have a fitted effect of over 50% in size
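Rat TrxR1, dispensed at 90 nM, was prereduced with 400 uM NADPH (final) for 5 min at ~22 deg C, then incubated with compound 15 min before 400 uM selenite. A first-read NADPH fluorescence drop versus no-compound background flagged substrates.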
GLS inhibitor: inhibitors of human glutaminase (GLS). O94925. GLS enzymatic activity, qHTS titration. Potency, µM (highest dose often 45.5 µM), inactives show at the top dose activity change, negative = inhibition, most hits filed as inhibitors. 410,000 tested, 0.21% active; further: potency means the concentration at half of the fitted maximal effect; on the % scale 0 is the no-effect control and ±100 the full control effect
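Read-out is an Amplex red fluorescence increase coupled through glutamate oxidase and HRP, measured before and after 30 min room-temperature incubation. hKGA is in 45 mM KH2PO4 (pH 8.2) with 0.02% Tween-20; glutamine added as 1mM solution.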
Resorufin autofl: counter-screen for mutant IDH1 inhibitors: fluorescence interference | 750 tested, under 10 active | inhibition of signal, % at 51.2 µM | shares compounds with IDH1 R132H inh | Resorufin detection reagent fluorescence interference, cell-free | AID 623980;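 further: 0% = wells with normal resorufin and full inhibition = wells lacking resorufin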
IDH1 WT: selectivity of mutant IDH1 inhibitors: human wild-type IDH1. shares compounds with IDH1 R132H inh. WT IDH1 enzyme, NADPH diaphorase/resazurin fluorescence. Potency, µM (titrated, usually from 115 µM), for the others: at the highest dose activity change, negative = inhibition, actives largely listed as inhibitors. 750 tested, 9% active;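 further: potency means the concentration at half of the fitted maximal effect; 0% = full WT IDH1 enzyme control and full inhibition = no enzyme wells; nearly all actives have a fitted effect of over 55% in size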
IDH1 R132H conf: mutant IDH1 (human) inhibition, confirmed. shares compounds with IDH1 R132H inh. IDH1 R132H enzyme, NADPH diaphorase/resazurin fluorescence. Potency, µM (doses to about 76.6 µM), for the others: at the top dose activity change, negative = inhibition, hits mostly inhibitors. 750 tested, 83% active; further: potency means the concentration at half of the fitted maximal effect; nearly all actives have a fitted effect of over 50% in size
Numbers without * were called inactive; [ ] = another dose, or the depositor's remark. A selection: hits, their analogues and other compounds. The true share with any hit is near 1.2%. The call rests on the fitted dose curve; in most records, active means well fitted curve in the direction sought with a large enough effect; inconclusive means small, poorly fitted or top-dose-only effect, or another doubt; inactive means no such curve, though single readings can be large; an effect the other way counts as inactive or inconclusive.

For COc1cc(N(C(=O)Cc2cccs2)C(C(=O)NC2CCCCC2)c2cccc(OC)c2OC)ccc1-n1cnnn1 (stereo not drawn) the results were rTrxR1 inhibitor -15%[11.4 µM], IDH1 R132H inh inconclusive, TrxR1 substrate -8%[11.4 µM], GLS inhibitor -3%, Resorufin autofl 2, IDH1 WT -2% and IDH1 R132H conf inconclusive.
Screening O=C(COc1ccccc1-c1ccccc1)NCCN1C(=O)S/C(=C\c2cccnc2)C1=O returned rTrxR1 inhibitor -15%, IDH1 R132H inh 46µM*, TrxR1 substrate -1%, GLS inhibitor 1%, Resorufin autofl -3, IDH1 WT -11% and IDH1 R132H conf 28µM*.
Screening CC[C@H]1OC(=O)C[C@@H](O)[C@H](C)[C@@H](O[C@@H]2O[C@H](C)C[C@H](N(C)C)[C@@H]2O)[C@@H](CC=O)C[C@@H](C)C(=O)/C=C\[C@]2(C)O[C@H]2[C@@H]1C returned GLS inhibitor 2%.
COc1ccc(N(C(=O)C2COc3ccccc3O2)C(C(=O)NC2CCCCC2)c2ccccc2)cc1OC (stereo not drawn) was read as rTrxR1 inhibitor 11%, IDH1 R132H inh 5.2µM*, TrxR1 substrate -1%, GLS inhibitor 0%, Resorufin autofl 4, IDH1 WT 4% and IDH1 R132H conf 2.8µM*.
`C=CCn1cc(C(=O)NCc2ccco2)c(=O)c2cc(S(=O)(=O)N3CCCCCC3)ccc21` gave rTrxR1 inhibitor -1%, IDH1 R132H inh inconclusive, TrxR1 substrate 2%, Resorufin autofl 2, IDH1 WT 13% and IDH1 R132H conf 16µM*.
`O=C(Nc1cccc2c(=O)cc(-c3nn[nH]n3)oc12)c1ccc(OCCCCc2ccccc2)cc1` gave GLS inhibitor -14%.
Screening COc1cccc(NC(=O)c2sc3nc(N4CCOCC4)c4c(c3c2N)CCCC4)c1 returned rTrxR1 inhibitor -8%, IDH1 R132H inh inconclusive, TrxR1 substrate -7%, GLS inhibitor 3%, Resorufin autofl -4, IDH1 WT 12% and IDH1 R132H conf 7.1µM*.
`Cc1ccc(N2C(=O)[C@@H]3[C@H](C2=O)[C@H]2C=C(C(=O)c4ccccc4)C=CN2[C@@H]3C(=O)c2ccc(Cl)cc2)cc1` gave rTrxR1 inhibitor -22%[57.1 µM], IDH1 R132H inh -9%, TrxR1 substrate 6%[57.1 µM] and GLS inhibitor -13%.
Screening O=C(/C=C/c1ccc(Br)cc1)c1ccco1 returned rTrxR1 inhibitor -39%, IDH1 R132H inh 12%, TrxR1 substrate 4%[57.1 µM] and GLS inhibitor -8%.
Cc1cc(NC(=O)CCC(=O)N(c2ccccc2)C(C(=O)NC2CCCC2)c2ccccc2C)no1 (stereo not drawn) was read as rTrxR1 inhibitor 18%, IDH1 R132H inh 37µM*, TrxR1 substrate 0%, GLS inhibitor 10%, Resorufin autofl 2, IDH1 WT 7% and IDH1 R132H conf 13µM*.
For CCC(CC)NC(=O)Nc1cccc(C)c1C the results were rTrxR1 inhibitor 29%, IDH1 R132H inh 9%, TrxR1 substrate 2% and GLS inhibitor -9%.
For CCc1cccc(C)c1Nc1c(-c2ccc(N(C)C)cc2)nc2cnccn12 the results were rTrxR1 inhibitor 2%, IDH1 R132H inh 32µM*, TrxR1 substrate -2%, GLS inhibitor 17%, Resorufin autofl -9, IDH1 WT -7% and IDH1 R132H conf 16µM*.
For Cc1ccc(S(=O)(=O)CC(=O)N(CCCN2CCOCC2)c2nc3c(F)cccc3s2)cc1 the results were rTrxR1 inhibitor -6%[57.1 µM], IDH1 R132H inh -10%, TrxR1 substrate -5%[57.1 µM] and GLS inhibitor 1%.
For CN(C)c1ccc(/C=C/c2ccc3cc(F)ccc3n2)cc1 the results were rTrxR1 inhibitor -2% and TrxR1 substrate 8%.
For CCSc1ccccc1C(=O)Nc1cc(OC)c(OC)c(OC)c1 the results were rTrxR1 inhibitor 21%[57.1 µM], IDH1 R132H inh 12%, TrxR1 substrate -3%[57.1 µM] and GLS inhibitor 0%.
For Cc1ccccc1C(=O)OCc1cc(=O)n2nc(-c3cccs3)sc2n1 the results were rTrxR1 inhibitor 9%[57.1 µM], IDH1 R132H inh 7%, TrxR1 substrate -3%[57.1 µM] and GLS inhibitor -11%.
`O=S1(=O)c2ccccc2N(Cc2cccc(C(F)(F)F)c2)c2ccccc21` gave rTrxR1 inhibitor 9%[57.1 µM], IDH1 R132H inh 15%, TrxR1 substrate 2%[57.1 µM] and GLS inhibitor 1%.
Screening COc1ccc(-c2nn3c(-c4ccccc4C)nnc3c3ccccc23)cc1 returned rTrxR1 inhibitor 21%, IDH1 R132H inh inconclusive, TrxR1 substrate 17%, GLS inhibitor 0%, Resorufin autofl -2, IDH1 WT 2% and IDH1 R132H conf 22µM*.
`CCn1cc(C(=O)NCc2ccco2)c(=O)c2cc(S(=O)(=O)N3CC(C)CC(C)C3)ccc21` (stereo not drawn) gave rTrxR1 inhibitor 4%, IDH1 R132H inh 5.2µM*, TrxR1 substrate 5%, GLS inhibitor -1%, Resorufin autofl 0, IDH1 WT 6% and IDH1 R132H conf 2.5µM*.
Cc1ccc(NC(=O)CN2C(=O)COc3ccc(S(=O)(=O)N4CCCCCC4)cc32)cc1Cl was read as rTrxR1 inhibitor 19%, IDH1 R132H inh inconclusive, TrxR1 substrate 2%, GLS inhibitor 7%, Resorufin autofl -8, IDH1 WT 0% and IDH1 R132H conf 14µM*.
For O=C(NC1CCCCC1)C(c1cccs1)N(C(=O)c1ccccn1)c1ccccc1 (stereo not drawn) the results were rTrxR1 inhibitor 34%, IDH1 R132H inh inconclusive, TrxR1 substrate 13%, GLS inhibitor -3%, Resorufin autofl -1, IDH1 WT 6% and IDH1 R132H conf inconclusive.
CCOc1cc(C=C2C(=O)c3ccccc3C2=O)ccc1OCC(=O)Nc1ccc(C)cc1 was read as rTrxR1 inhibitor 17%[57.1 µM], IDH1 R132H inh inconclusive, TrxR1 substrate 12%[57.1 µM], GLS inhibitor 5%, Resorufin autofl -4, IDH1 WT 7% and IDH1 R132H conf 16µM*.
COc1cc(/C=C2\CCC/C(=C\c3ccc(O)c(OC)c3)C2=O)ccc1O was read as rTrxR1 inhibitor inconclusive, IDH1 R132H inh -19%, TrxR1 substrate -1% and GLS inhibitor 12%.

Compound activity: PubChem, National Center for Advancing Translational Sciences (NCATS)
